ChEMBL document CHEMBL4513216, “Probing the Open Global Health Chemical Diversity Library for Multistage-Active Starting Points for Next-Generation Antimalarials” (ACS Infect Dis, 2020)
Among all 69,000 compounds or so, about 8,600 (12%) showed an effect of 50% or more. The sample holds strong results, similar compounds and a random draw of the others, so the mix is not that of the screen.

test system: Plasmodium berghei; assay: Screen against P. berghei liver stage (PbLuc), transformed with Luciferase, at 10uM; assay type: functional, HepG2; conditions: tested at 10 uM

Structure (SMILES) | INHIBITION [%]
COCC(=O)N1CCOC(c2cccc(-c3cncnc3)n2)C1 (centres undefined) | 38.2
Cc1ccc(F)cc1S(=O)(=O)NCc1cccc(C(=O)N2CCCC2)c1 | -77.1
Cc1nn(C)c2nc(N(C)CCN(C)C)sc12 | 39.1
O=C(O)[C@@H]1CCN(C(=O)c2cscn2)[C@@H]1c1ccc(F)cc1 | -35.5
Cc1ccc(OC2CCN(CCn3cncn3)CC2)cc1 | 86.8
O=C(NC1COC2(CCN(Cc3cccs3)CC2)C1)c1ccccn1 (centres undefined) | 20.9
CCc1c(C)nc2cc(C3CCN(Cc4cccnc4)C3)nn2c1O (centres undefined) | -33.4
CCCc1nnc(N2CC[C@@](O)(C3CCOCC3)[C@H](C)C2)s1 | 60.3
CCOC1CCN(C(=O)NCc2ccc(C(=O)N(C)C(C)C)cc2)CC1 | 27.6
O=C(NCc1cccnc1N1CCc2ccccc2C1)c1cnc[nH]1 | -11.6
CN(Cc1nc2ccccc2s1)C1CCCN(c2cccnn2)C1 (centres undefined) | 24.7
Cc1cnc(CNC(=O)C2CCOc3ccccc3C2)cn1 (centres undefined) | -3.83
O=C(c1n[nH]c2c1CCC2)N1CCCC1c1nc(-c2ccccc2)no1 (centres undefined) | -68.4
CCc1nc(C2CCCN2C(=O)c2cc[nH]n2)no1 (centres undefined) | 58.5
CSc1nccc(N2CCN(C)C3(CCNC(=O)CC3)C2)n1 (centres undefined) | -17.7
N[C@@H](Cc1ccccc1)c1nnc(S(=O)(=O)Cc2ccc(Cl)cc2)o1 | 15.4
CN(Cc1cccs1)S(=O)(=O)c1ccc(C(F)(F)F)nc1 | 35.1
Cc1n[nH]cc1C(=O)N1CCCC(n2nnc3cc(F)ccc32)C1 (centres undefined) | 21
Clc1snnc1CN1CCCC1Cn1cncn1 (centres undefined) | -11.4
Cc1ccc(O[C@@H]2C[C@H]3CN(c4ncc(F)cn4)CCN3C2)cc1 | 79.2
COc1cc(F)c(-n2cnc(CCNC(C)=O)c2)cc1F | 4.1
Cc1nc(C(=O)N2CC[C@@]3(C[C@H](NS(C)(=O)=O)CCO3)C2)cs1 | 11.3
COc1ncccc1NC(=O)C1CC(=O)N(Cc2ccccn2)C1 (centres undefined) | -8.69

Structure (SMILES) | INHIBITION [%]
Cc1c[nH]nc1C1CCCN(C(=O)c2c(C)noc2C)C1 (centres undefined) | 23.4
O=C(c1cnn2c1OCCC2)N1CCC(Cc2ccccc2)CC1 | 13.6
Cc1ccccc1C(=O)NC(C)c1cnn(C)c1 (centres undefined) | 40.8
O=C(Cc1ccc2c(c1)OCCO2)NC1CC1 | -60.4
Cc1cnc2[nH]c(C(F)(F)F)c(CN3CCOCC3)c2c1 | -0.232
Cc1nc(N2C[C@H]3CNC[C@H]3C2)c2sccc2n1 | 55.6
CCc1c(C(=O)N2CCNC(=O)C2)cnn1C(C)(C)C | 3.73
CN(c1cccnn1)C1CCN(C(=O)Cc2c[nH]c3ccccc23)CC1 | 36.1
Cc1cc(C)c(C(=O)N2CCC3(CCCNC3)C2)cc1C (centres undefined) | -35.8
Cc1cc(NCc2ccccc2)nc2[nH]nc(N)c12 | -0.232
CC(C)[C@H]1CN(Cc2c[nH]nn2)C[C@@H]1NC(=O)C1CCOCC1 | 16.3
Cc1cccc(CN2CCc3ncnc(-c4ccsc4)c3CC2)n1 | 53.2
CCc1nc(CN(C(C)=O)C2CCN(CCc3cccs3)C2)no1 (centres undefined) | 36.1
CCn1nc(C)c2nc(C(C)C)nc(NCCc3ccc(O)cc3)c21 | 68.1
COCCNC(=O)C1CN(Cc2cccc(C)n2)Cc2ccnn2C1 (centres undefined) | 7.77
Cc1nn(C)c(N(C)C)c1CNCc1cccnc1N(C)C | -17.4
CCc1nccn1CCC(=O)N1CC(=O)N(c2ccccc2C)CC1C (centres undefined) | 49.9
CCO[C@H]1C[C@@H](O)C12CCN(S(=O)(=O)c1ccccc1OC)CC2 | 46.4
CC(C)(C)C(=O)N1C[C@@H](F)[C@@H](OCc2nc3ccccc3o2)C1 | 70.7
O=C(CCCNCc1ccccc1)N1CCCn2cncc2C1 | 30.9
CCN1N=C(C(=O)N2CCCC(c3noc(C)n3)C2)CCC1=O (centres undefined) | 34.1
CCCNC(=O)C(C)n1nc(-c2ccc(C)o2)cc(N)c1=O (centres undefined) | 31.6
CN(C)C(=O)c1nn(C)c2c1CN(Cc1ccc(F)cc1)C2 | 31.7

Structure (SMILES) | INHIBITION [%]
CC1CN(C)CCN1C(=O)c1ccn(-c2ccccc2)n1 (centres undefined) | 63.5
C[C@@H]1CN(C2Cc3ccccc3C2)CC[C@@]1(O)C1CCOCC1 | 10.2
CCN(CCN(C)C)c1nc(CCN)nc2sc(C)c(C)c12 | 71
O=C(c1c2c(NCC3CC3)ncnc2n2ccccc12)N1CCCC1 | 26.5
Cc1cc(C(=O)N2CCCC(n3cncn3)C2)on1 (centres undefined) | -23.9
Cc1nc(CN2CC[C@H]3[C@@H]2CCC(=O)N3c2cnn(C)c2)cs1 | -20.1
O=C(c1ccccn1)N1CCC2(COc3ncccc3S(=O)(=O)N2)C1 (centres undefined) | 67.3
Cc1c[nH]nc1C1CCN(C(=O)C2CCOCC2)C1 (centres undefined) | 3.48
Cn1cc(NC(=O)CNC(=O)N2CCN(c3ccc(Cl)cc3)CC2)cn1 | 28.5
CC(=O)N1C[C@@H](c2ccsc2)[C@@H]2CN(Cc3cccc(Cl)c3)CC[C@@H]21 | 65.5
Cc1nc(-c2ccccc2)sc1CNC1CCc2ncnn2C1 (centres undefined) | 8.64
CCCn1nc2c(cc1=O)CN(CC(=O)N(C)c1nccs1)CC2 | 9.56
CC(C)CC(=O)N1CCN(Cc2cc(-c3ccncc3)nn2C)CC1 | -23.8
COc1cccc(CN2CC[C@H]3[C@@H](C2)[C@H](c2ccsc2)CN3C(C)=O)c1 | 61.9
CC(Cn1ccnc1)NC(=O)NCCc1ccccn1 (centres undefined) | 46.5
CS(=O)(=O)N1CCCC12CCCN(S(=O)(=O)c1cccc(F)c1)C2 (centres undefined) | -2.35
N#Cc1ccc(Nc2nc3c(s2)C(=O)CN(CC2CC2)C3)cc1 | -15.2
O=C(OCC1CCCN(C(=O)c2ccccc2)C1)c1cscn1 (centres undefined) | 10.6
c1ccc(NCc2ccc(Cn3ccnc3)cc2)nc1 | 6.7
O=C1[C@@H]2CN(c3ncnc4sccc34)C[C@]2(C(=O)O)CN1CC1CC1 | 29.2
Cc1nn(C)c2c(NCCn3cccn3)ncnc12 | -37.2
N#Cc1cccnc1OC1CCN(S(=O)(=O)c2ccc(Br)cc2)CC1 | 50.4
O=c1[nH]c(-c2ccncc2)ncc1-c1ccnc(NC2CC2)n1 | 18.9
